Measurements: PubChem BioAssay AID651832 (Vanderbilt Specialized Chemistry Center, 2012)

Test: off-target radioligand binding panel, profiling panel, selectivity assay for M5 PAM project, biochemical, Eurofins PanLabs, competition binding (AID 651832)
Conditions: at 10 µM, stronger effect = higher value

O=C1C(=O)N(CCOc2ccccc2)c2ccc(OC(F)(F)F)cc21
inhibition of radioligand binding, muscarinic M1: 22% | inhibition (measured here: adenosine A3 binding): 57% | inhibition (measured here: adrenergic alpha1A binding): 71% | inhibition (measured here: adrenergic alpha1B binding): 66% | inhibition (measured here: cannabinoid CB1 binding): 72% | inhibition (measured here: dopamine D1 binding): 73% | inhibition (measured here: dopamine D3 binding): 59% | inhibition (measured here: glucocorticoid receptor binding): 88% | inhibition (measured here: hERG binding): 21% | inhibition (measured here: histamine H2 binding): 95% | inhibition (measured here: mu opioid binding): 78% | inhibition (measured here: muscarinic M2 binding): -2% | inhibition (measured here: norepinephrine transporter binding): 77%
